Results from PubChem BioAssay (NCI).
The panel holds about 83,000 compounds, 20% with a hit somewhere; the sample as a whole holds those more often.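 Note: values are percent growth. 100 is the growth of untreated cells, values between 100 and 0 indicate rising inhibition; between -100 and 0 indicates cell death.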 Values without a mark were called inactive. Active and inactive are the calls of the source. The calls were made as follows: active = growth percent below 10; inactive = the rest.

Each compound was assayed on MDA-MB-468 breast (assay: NCI-60 one-dose screen, 48 h (100 = growth as untreated, 0 = no growth, -100 = all killed)). Settings: 10 µM unless noted.
For `NC(=O)c1c(NC(=O)c2cccc(C(F)(F)F)c2F)sc2c1CCC(=O)C2`, the growth was -1.45% (active). Compound `COc1cnc2c(c1)C(=O)c1c-2n(CCCN2CCC(O)CC2)c(=O)c2cc(Cl)ccc12` has a growth of 38.5%. `NNc1nc(-c2cccnc2)nc2c1sc(=S)n2-c1ccccc1` was tested, and the growth was 115%. With `C#Cc1cc(OC)c(C(=O)Nc2ccc(F)cc2C(=O)Nc2cccc(S(=O)(=O)C(F)(F)F)c2)cn1` the growth was -31.3% (active). With `O=c1ccc(N=Nc2ccc([N+](=O)[O-])cc2)ccc1O` the growth was -15.7% (active). Work on `O=C(/C=C/c1ccc2c(c1)OCO2)c1c(O)c2ccccc2oc1=O` yielded a growth of 133%. In the case of `CCOC(=O)c1cnc2ccc(Cl)cc2c1NCCCN(C)C`, the growth is reported as -31.3% (active). Compound `COC(=O)c1cccc2c1N(C)c1c(cccc1C(=O)OC)CC2` has a growth of 124%. In the case of `Cc1ccc(-c2csc(NC(=O)N3CCN(c4cc5c(cc4F)c(=O)c(C(=O)O)cn5C4CC4)CC3)n2)cc1`, the growth is reported as -5.11% (active). In the case of `O=C(Nc1cccc(-c2nc3ccccc3[nH]2)c1)c1cccc(NC(=O)c2ccco2)c1`, the growth is reported as 70.8%. `CNc1ccccc1C(N)=O` was tested, and the growth was 105%. With `CCOc1ccc(C(=O)NCC(C)C)cc1` the growth was 105%. `COc1ccc(C(=O)C[C@]2(O)C(=O)Nc3c(Cl)ccc(Cl)c32)cc1` was tested, and the growth was -7.27% (active). `CC1Cc2ccccc2N1NC(=O)c1ccc(Cl)c(S(N)(=O)=O)c1` (stereo not given) gave a growth of 94.8%. With `COc1ccc(-c2cn(-c3ccccc3)c(-c3ccccc3)n2)cc1OC` the growth was 9.76% (active). `CNC(=O)c1[nH]cc(-c2ccc(OC)cc2)c1-c1cc(OC)c2c(c1OC)OCO2` showed a growth of 97.7%. `CN(C)CCCNc1nn2c(=O)c3ccccc3nc2c2ccccc12` was tested, and the growth was 53.4%. Compound `O=C1CCC(=O)CC1` has a growth of 115%. With `COc1ccc(C(=O)/C=C/c2cccc(Nc3ccnc4cc(Cl)ccc34)c2)cc1` the growth was -2.59% (active). `O=C(/C=C/c1cccc(O)c1)c1cccc(-n2cc(-c3ccc4ccccc4c3)[nH]c2=O)c1` was tested, and the growth was -79.7% (active). In the case of `CN(C)C(=S)Sc1ccc([N+](=O)[O-])cc1[N+](=O)[O-]`, the growth is reported as -78.7% (active). For `COc1ccc(-c2cc(-c3cc(OC)c(OC)c(OC)c3)nc(N3CCOCC3)c2C#N)cc1`, the growth was 76%. `O=[N+]([O-])CC(c1ccccc1)c1c[nH]c2ccccc12` (stereo not given) was tested, and the growth was 22.7%. For `COc1ccc(-c2nc3ccc(-c4nc5ccc(N6CCN(c7ccncc7)CC6)cc5[nH]4)cc3[nH]2)cc1OC`, the growth was -46.3% (active). Work on `[2H]c1nc(Nc2ncc(F)c(-c3cc(F)c4nc(C)n(C(C)C)c4c3)n2)c([2H])c([2H])c1CN1CCN(CC)CC1` yielded a growth of 90.1%. Compound `O=C(NC(=S)Nc1cccc(NC(=S)NC(=O)c2ccccc2)c1)c1ccccc1` has a growth of 98.5%. With `O=S(=O)(CCN1CCOCC1)Nc1cc(-c2ccc3ncnc(Nc4ccc(F)c(Cl)c4)c3c2)cnc1Cl` the growth was -34.4% (active). `NS(=O)(=O)Oc1cccc(-c2nc3sccn3c2-c2ccccc2)c1` was tested, and the growth was 18.6%. `O=C(CC(CC(=O)c1ccccc1)c1ccccn1)c1ccccc1` gave a growth of 102%. For `CN1CCc2cccc3c2C1Cc1ccc(O)c(O)c1-3` (stereo not given), the growth was 0.652% (active). `COc1ccc(/C=C(/C)c2ccc3ccc(OC)cc3[o+]2)c(O)c1` was tested, and the growth was 67.7%. In the case of `COc1ccc(/C=N/C2=NNC(C)(c3ccccc3O)N2C(Cc2c[nH]c3ccccc23)C(=O)O)cc1` (stereo not given), the growth is reported as -3.81% (active). Work on `Cc1oc(-c2ccccc2Cl)cc1C(=O)Nc1ccc(S(N)(=O)=O)cc1` yielded a growth of 109%. With `O=c1c2cc(F)ccc2oc2c(NCCNCCO)nc3ccccc3c12` the growth was -14.5% (active). `Fc1ccc2c(c1)c(-c1nc(-c3c[nH]c4ncccc34)cs1)cn2CCCN1CCCCC1` was tested, and the growth was 76.6%. Work on `CCCCC(CC)COC(C)=O` (stereo not given) yielded a growth of 106%. `CCCCOP(=O)(OCCCC)C(C(=O)OCC)C(CC(=O)OCC)C(=O)OCC` (stereo not given) gave a growth of 124%. In the case of `Fc1ccc(-c2ccnc3nc(-c4ccncc4)nn23)cc1`, the growth is reported as 111%. Compound `CCOC(=O)c1cn2ncnc(Oc3ccc(NC(=O)NCCN4CCOCC4)c(Cl)c3)c2c1C` has a growth of 85.1%. For `CC(C)n1nc(-c2ccc3oc(N)nc3c2)c2c(N)ncnc21`, the growth was -34.1% (active).
